In PubChem BioAssay (Tox21):
Where “and” joins values, the source holds several entries; their conditions need not be identical. Equal values may be shown once. Inconclusive results are not listed. Calls of active or inactive are those of the source. Calls come from the whole dose curve; as a rule, active = well fitted curve in the direction sought with a large enough effect in the repeat runs; inconclusive = weak or mixed curves; inactive = no such curve, though single readings can be large; an effect the other way counts as inactive or inconclusive.

Legend:
[1] = A CellTox Green Cytotoxicity Assay to monitor cytotoxicity in HEK293 cells - 40 hour (AID 1224871); note: nearly all actives have a fitted effect of over 45% in size
How it was run: (§1)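 Each value comes from one timepoint of a single continuous run in which HEK293 cells with CellTox Green were exposed to compound for up to 40 h at 37 C, dye fluorescence rising with cell death.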

[2] = qHTS RealTime-Glo MT Cell Viability Assay in HEK293 cells - 16 hour (AID 1224872); note: top concentration of the series differs between compounds; nearly all actives have a fitted effect of over 50% in size
How it was run: (§2)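 Reads taken at 0, 8, 16, 24, 32 and 40 h from the same wells. HEK293 cells (600/well) carried RealTime-Glo reagents from seeding, with compound added after a 5 h settle at 37 C.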

[3] = qHTS RealTime-Glo MT Cell Viability Assay in HepG2 cells - 8 hour (AID 1224873); note: nearly all actives have a fitted effect of over 55% in size
How it was run: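 HepG2 cells mixed with RealTime-Glo MT reagents (NanoLuc plus cell-permeant prosubstrate) were seeded at 600 cells/well, incubated 5 h at 37 C/5% CO2, then pinned with compounds in DMSO; nonlytic luminescence tracked viability during 40 h treatment.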

[4] = qHTS RealTime-Glo MT Cell Viability Assay in HEK293 cells - 40 hour (AID 1224874); conditions: RealTime-Glo luminescence; max response: hits give low values; note: nearly all actives have a fitted effect of over 50% in size
How it was run: (§3)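 qHTS format; HEK293 cells with NanoLuc/prosubstrate reagent, 37 C/5% CO2 for 5 h pre-dosing; compounds 23 nL in DMSO; luminescence at each time point reflects viable cells.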

[5] = A CellTox Green Cytotoxicity Assay to monitor cytotoxicity in HEK293 cells - 24 hour (AID 1224875); note: series mostly up to about 77 µM; nearly all actives have a fitted effect of over 45% in size
How it was run: as §1

[6] = A CellTox Green Cytotoxicity Assay to monitor cytotoxicity in HepG2 cells - 16 hour (AID 1224876); note: nearly all actives have a fitted effect of over 45% in size
How it was run: (§4)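 Continuous culture of HepG2 cells with a membrane-impermeant DNA dye; rising fluorescence marks dead cells. Compound exposure lasted up to 40 h at 37 C, with reads every 8 h from 0 h.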

[7] = qHTS RealTime-Glo MT Cell Viability Assay in HepG2 cells - 32 hour (AID 1224877); note: nearly all actives have a fitted effect of over 55% in size
How it was run: (§5)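 HepG2 suspension premixed with RealTime-Glo reagents is plated at 600 cells per well and left 5 h at 37 C/5% CO2. Compounds in DMSO then go in, and bioluminescence reflecting viable cell number is recorded over 40 h.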

[8] = A CellTox Green Cytotoxicity Assay to monitor cytotoxicity in HepG2 cells - 24 hour (AID 1224878); note: nearly all actives have a fitted effect of over 45% in size
How it was run: as §4

[9] = A CellTox Green Cytotoxicity Assay to monitor cytotoxicity in HepG2 cells - 40 hour (AID 1224879); note: nearly all actives have a fitted effect of over 40% in size
How it was run: as §4

[10] = qHTS RealTime-Glo MT Cell Viability Assay in HEK293 cells - 0 hour (AID 1224880)
How it was run: as §3

[11] = A CellTox Green Cytotoxicity Assay to monitor cytotoxicity in HEK293 cells - 32 hour (AID 1224881); note: nearly all actives have a fitted effect of over 40% in size
How it was run: as §1

[12] = A CellTox Green Cytotoxicity Assay to monitor cytotoxicity in HepG2 cells - 0 hour (AID 1224882); note: nearly all actives have a fitted effect of over 35% in size
How it was run: as §4

[13] = A CellTox Green Cytotoxicity Assay to monitor cytotoxicity in HepG2 cells - 32 hour (AID 1224883); note: nearly all actives have a fitted effect of over 50% in size
How it was run: as §4

[14] = A CellTox Green Cytotoxicity Assay to monitor cytotoxicity in HEK293 cells - 8 hour (AID 1224884); note: nearly all actives have a fitted effect of over 35% in size
How it was run: as §1

[15] = qHTS RealTime-Glo MT Cell Viability Assay in HepG2 cells - 16 hour (AID 1224885); note: nearly all actives have a fitted effect of over 50% in size
How it was run: as §5

[16] = qHTS RealTime-Glo MT Cell Viability Assay in HEK293 cells - 8 hour (AID 1224887)
How it was run: as §3

[17] = A CellTox Green Cytotoxicity Assay to monitor cytotoxicity in HEK293 cells - 16 hour (AID 1224888); note: nearly all actives have a fitted effect of over 35% in size
How it was run: as §1

[18] = qHTS RealTime-Glo MT Cell Viability Assay in HepG2 cells - 0 hour (AID 1224889); note: nearly all actives have a fitted effect of over 50% in size
How it was run: as §5

[19] = A CellTox Green Cytotoxicity Assay to monitor cytotoxicity in HepG2 cells - 8 hour (AID 1224890); note: nearly all actives have a fitted effect of over 45% in size
How it was run: as §4

[20] = qHTS RealTime-Glo MT Cell Viability Assay in HEK293 cells - 24 hour (AID 1224886)
How it was run: as §2
% is set by controls: 0 for no effect and ±100 for the full control effect.

O=C(Nc1ccc(Oc2ccc(Cl)cc2)c(Cl)c1)c1cc(I)cc(I)c1O
inactive: Potency [1] | Potency [2] | Potency [3] | max response [4] 2.12% | Potency [5] | Potency [6] | Potency [7] | Potency [8] | Potency [9] | Potency [10] | Potency [11] | Potency [12] | Potency [13] | Potency [14] | Potency [15] | Potency [16] | Potency [17] | Potency [18] | Potency [19]

O=C(c1ccc(O)cc1O)c1ccc(O)cc1O
inactive: Potency [1] | Potency [2] | Potency [3] | max response [4] -12.9% and -13.9% | Potency [5] | Potency [6] | Potency [7] | Potency [8] | Potency [9] | Potency [10] | Potency [11] | Potency [12] | Potency [13] | Potency [14] | Potency [15] | Potency [20] | Potency [16] | Potency [17] | Potency [18] | Potency [19]

CC(C)=CCOc1ccc(/C=C/C(=O)c2ccc(OCC=C(C)C)cc2OCC(=O)O)cc1
inactive: Potency [1] | Potency [2] | Potency [3] | max response [4] 1.22% | Potency [5] | Potency [6] | Potency [7] | Potency [8] | Potency [9] | Potency [10] | Potency [11] | Potency [12] | Potency [14] | Potency [15] | Potency [16] | Potency [17] | Potency [18] | Potency [19]

CO[Si](CCCNc1ccccc1)(OC)OC
inactive: Potency [1] | Potency [2] | Potency [3] | max response [4] 16.6% | Potency [5] | Potency [6] | Potency [7] | Potency [8] | Potency [9] | Potency [10] | Potency [11] | Potency [12] | Potency [14] | Potency [15] | Potency [20] | Potency [16] | Potency [17] | Potency [18] | Potency [19]

CN(C)[C@@H]1C(=O)C(C(N)=O)=C(O)[C@@]2(O)C(=O)C3=C(O)c4c(O)cccc4C[C@H]3C[C@@H]12
inactive: Potency [1] | Potency [2] | Potency [3] | max response [4] 1.21% | Potency [5] | Potency [6] | Potency [7] | Potency [8] | Potency [9] | Potency [11] | Potency [12] | Potency [13] | Potency [14] | Potency [15] | Potency [20] | Potency [16] | Potency [17] | Potency [18] | Potency [19]

CC(C)(C)c1ccc(C(=O)O)cc1
inactive: Potency [1] | Potency [2] | Potency [3] | max response [4] -13.2% | Potency [5] | Potency [6] | Potency [7] | Potency [8] | Potency [9] | Potency [10] | Potency [11] | Potency [12] | Potency [14] | Potency [15] | Potency [20] | Potency [16] | Potency [17] | Potency [18] | Potency [19]
